The source made the active and inactive calls.
Assays:
[1] = binders of probe aFSTL3 on microarray, primary screen, stem cell growth factor project, biochemical, small-molecule microarray, fluorescence 635/667 (AID 1064); settings: higher = more signal;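 note: measures binding of the biotinylated anti-FSTL3 antibody to printed compounds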
[2] = binders from COS7 lysate, DM2A8 probe, primary screen, torsin A project, cell lysate, small-molecule microarray, fluorescence 635/667 (AID 1065); settings: higher = more signal, COS7 lysate expressing mutant human TOR1A
[3] = binders of probe aFGF2 on microarray, primary screen, stem cell growth factor project, biochemical, small-molecule microarray, fluorescence 635/667 (AID 1067); settings: higher = more signal;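 note: measures binding of biotinylated aFGF2 protein to printed compounds on slides; z-score merges feature fluorescence and signal-to-noise across triplicate slides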
[4] = binders of probe aFGF10 on microarray, primary screen, stem cell growth factor project, biochemical, small-molecule microarray, fluorescence 635/667 (AID 1071); settings: higher = more signal;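 note: score merges 667 nm spot intensity and signal to noise from triplicate slides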
[5] = molecular target: Neurogenic locus notch homolog protein 2 (Homo sapiens) (UniProt Q04721); assay: Notch2 binders on small-molecule microarrays, primary screen, biochemical, small-molecule microarray, 635 nm fluorescence, stem cell growth factors (AID 1073); settings: Notch2 binding, higher = more signal
[6] = molecular target: Pro-neuregulin-1, membrane-bound isoform (Homo sapiens) (UniProt Q02297); assay: NRG1 binders on small-molecule microarrays, primary screen, psychiatric disease protein project, biochemical, small-molecule microarray, fluorescence 635/667 (AID 1075); settings: NRG1 binding, 635 nm fluorescence, higher = more signal;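 note: score combines 667 nm spot fluorescence with signal to noise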
[7] = tested on: Neuregulin-1 EGF-like domain; assay: binders of neuregulin-1 EGF-like domain, primary screen, biochemical, small-molecule microarray, 635 nm fluorescence (AID 1081); settings: small-molecule microarray binding, higher = more signal;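 note: binding of the protein to compounds printed on small-molecule microarray slides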
[8] = FRG1 promoter luciferase signal modulators, primary screen, FRG1 inhibition for FSHD, cell-based, C2C12 myotubes, firefly/Renilla luciferase, luminescence (AID 1084); settings: higher = more signal, called active from +8 up or from −8 down
[9] = binders of probe aFST on microarray, primary screen, stem cell growth factor project, biochemical, small-molecule microarray, fluorescence 635/667 (AID 1086); settings: higher = more signal;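 note: score merges 667 nm fluorescence with signal-to-noise of each printed compound spot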
[10] = binders of probe aHhip on microarray, primary screen, stem cell growth factor project, biochemical, small-molecule microarray, fluorescence 635/667 (AID 1087); settings: higher = more signal;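 note: score merges spot fluorescence at 667nm with spot signal to noise ratio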

Sequence of Pro-neuregulin-1, membrane-bound isoform (Homo sapiens) (Q02297 whole entry, looked up, the tested form may be a part, canonical isoform): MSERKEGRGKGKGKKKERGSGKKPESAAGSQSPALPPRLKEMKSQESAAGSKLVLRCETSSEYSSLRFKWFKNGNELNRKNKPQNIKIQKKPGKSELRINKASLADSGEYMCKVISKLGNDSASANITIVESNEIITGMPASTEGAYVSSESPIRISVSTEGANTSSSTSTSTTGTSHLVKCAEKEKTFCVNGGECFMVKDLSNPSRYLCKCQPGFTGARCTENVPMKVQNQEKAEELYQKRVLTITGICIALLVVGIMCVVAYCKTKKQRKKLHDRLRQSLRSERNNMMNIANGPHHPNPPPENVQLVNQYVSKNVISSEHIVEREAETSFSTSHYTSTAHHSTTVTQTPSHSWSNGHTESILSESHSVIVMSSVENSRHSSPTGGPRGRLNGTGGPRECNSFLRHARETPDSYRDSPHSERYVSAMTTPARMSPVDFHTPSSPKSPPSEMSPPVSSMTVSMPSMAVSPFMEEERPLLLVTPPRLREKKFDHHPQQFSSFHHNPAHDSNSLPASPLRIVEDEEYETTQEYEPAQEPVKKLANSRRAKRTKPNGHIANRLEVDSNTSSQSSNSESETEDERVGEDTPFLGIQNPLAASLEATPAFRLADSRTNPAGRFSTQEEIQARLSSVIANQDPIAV
Sequence of Neurogenic locus notch homolog protein 2 (Homo sapiens) (Q04721 whole entry, looked up, canonical isoform): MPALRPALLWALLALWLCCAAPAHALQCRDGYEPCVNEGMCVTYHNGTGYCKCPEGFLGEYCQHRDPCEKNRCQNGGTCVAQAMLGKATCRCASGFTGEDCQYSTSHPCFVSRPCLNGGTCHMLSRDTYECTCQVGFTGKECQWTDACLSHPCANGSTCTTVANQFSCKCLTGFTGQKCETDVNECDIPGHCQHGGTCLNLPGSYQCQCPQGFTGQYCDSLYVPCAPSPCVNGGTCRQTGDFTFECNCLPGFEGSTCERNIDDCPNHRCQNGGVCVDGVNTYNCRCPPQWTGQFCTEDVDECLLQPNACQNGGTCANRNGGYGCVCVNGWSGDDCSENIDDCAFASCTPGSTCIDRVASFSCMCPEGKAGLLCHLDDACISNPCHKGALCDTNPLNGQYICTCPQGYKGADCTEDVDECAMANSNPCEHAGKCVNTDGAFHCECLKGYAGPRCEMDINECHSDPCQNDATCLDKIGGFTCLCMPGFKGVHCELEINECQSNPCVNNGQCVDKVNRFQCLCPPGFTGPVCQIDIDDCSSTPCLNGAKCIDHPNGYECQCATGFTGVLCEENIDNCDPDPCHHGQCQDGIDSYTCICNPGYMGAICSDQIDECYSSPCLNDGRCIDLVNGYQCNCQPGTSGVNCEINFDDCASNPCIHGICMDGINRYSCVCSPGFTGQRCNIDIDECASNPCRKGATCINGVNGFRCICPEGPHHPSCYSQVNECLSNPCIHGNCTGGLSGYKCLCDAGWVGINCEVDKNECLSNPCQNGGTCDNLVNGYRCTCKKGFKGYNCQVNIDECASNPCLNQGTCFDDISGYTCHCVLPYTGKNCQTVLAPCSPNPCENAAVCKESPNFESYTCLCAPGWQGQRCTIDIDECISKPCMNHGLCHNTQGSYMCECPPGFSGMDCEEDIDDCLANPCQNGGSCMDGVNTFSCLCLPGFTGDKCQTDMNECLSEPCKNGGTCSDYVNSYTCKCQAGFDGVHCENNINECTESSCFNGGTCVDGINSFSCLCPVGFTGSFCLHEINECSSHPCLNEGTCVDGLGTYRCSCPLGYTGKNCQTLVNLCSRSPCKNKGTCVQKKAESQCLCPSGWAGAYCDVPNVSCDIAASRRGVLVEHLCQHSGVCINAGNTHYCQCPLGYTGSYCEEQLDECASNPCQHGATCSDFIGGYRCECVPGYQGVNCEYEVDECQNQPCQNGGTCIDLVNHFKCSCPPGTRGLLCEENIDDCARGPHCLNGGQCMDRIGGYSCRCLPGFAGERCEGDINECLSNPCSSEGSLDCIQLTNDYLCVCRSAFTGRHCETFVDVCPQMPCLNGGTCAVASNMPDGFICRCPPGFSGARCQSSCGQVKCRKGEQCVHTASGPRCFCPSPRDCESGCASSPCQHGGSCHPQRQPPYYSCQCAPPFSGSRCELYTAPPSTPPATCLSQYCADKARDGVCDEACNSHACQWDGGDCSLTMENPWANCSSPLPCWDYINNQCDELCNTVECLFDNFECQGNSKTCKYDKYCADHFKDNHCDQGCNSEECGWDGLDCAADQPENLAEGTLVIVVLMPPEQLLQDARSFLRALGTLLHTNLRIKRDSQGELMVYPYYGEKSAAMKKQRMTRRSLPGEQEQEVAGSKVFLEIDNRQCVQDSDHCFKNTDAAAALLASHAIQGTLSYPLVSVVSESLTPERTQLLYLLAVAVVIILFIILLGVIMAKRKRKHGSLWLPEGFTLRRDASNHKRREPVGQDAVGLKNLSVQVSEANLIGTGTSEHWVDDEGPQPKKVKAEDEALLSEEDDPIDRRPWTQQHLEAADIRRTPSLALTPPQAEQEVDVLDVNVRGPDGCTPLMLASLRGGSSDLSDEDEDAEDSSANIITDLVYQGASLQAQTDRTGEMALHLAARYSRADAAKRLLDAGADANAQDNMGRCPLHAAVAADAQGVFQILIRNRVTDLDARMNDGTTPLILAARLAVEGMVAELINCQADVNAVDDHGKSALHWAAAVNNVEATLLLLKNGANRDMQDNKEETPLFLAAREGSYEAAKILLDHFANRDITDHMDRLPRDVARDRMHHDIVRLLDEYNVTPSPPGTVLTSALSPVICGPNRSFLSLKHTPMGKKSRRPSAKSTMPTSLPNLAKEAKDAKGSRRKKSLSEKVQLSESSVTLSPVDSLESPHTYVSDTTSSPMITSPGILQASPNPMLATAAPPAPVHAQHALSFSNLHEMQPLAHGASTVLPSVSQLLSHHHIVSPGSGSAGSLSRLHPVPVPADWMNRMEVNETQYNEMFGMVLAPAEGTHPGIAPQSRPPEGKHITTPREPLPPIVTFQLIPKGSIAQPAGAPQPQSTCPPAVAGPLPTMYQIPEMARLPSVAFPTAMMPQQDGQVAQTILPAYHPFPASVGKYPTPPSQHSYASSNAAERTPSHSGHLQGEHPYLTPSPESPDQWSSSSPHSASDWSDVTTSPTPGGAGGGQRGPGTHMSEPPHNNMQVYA

| SMILES | composite z-score [1] | composite z-score [2] | composite z-score [3] | composite z-score [4] | composite z-score [5] | composite z-score [6] | composite z-score [7] | z-score [8] | composite z-score [9] | composite z-score [10] |
| --- | --- | --- | --- | --- | --- | --- | --- | --- | --- | --- |
| CCCCCCc1nc(-c2cc(C)c(OC)c(C)c2)cc2c1[Si](C(C)C)(C(C)C)O[C@H]2c1ccccc1 | -0.315 | -0.397 | -0.14 | -0.324 | -0.209 | -0.626 | -1.04 | 0.119 (inactive) | 0.0223 | 0.0505 |
| Cc1ccc(N2C(=O)c3ccccc3[C@](C)(C(=O)O)[C@@H]2c2ccc(CO)cc2)nc1 | 1.5 | -0.461 | -0.224 | -1.1 | -1.52 | 1.91 | -0.402 | 0.744 (inactive) | -0.663 | -0.181 |
| Cc1ccccc1C(O)C1C=CC2C(=O)N(c3ccccc3)C(=O)C2N1Nc1ccc(C#N)cc1 (stereo not given) | 0.834 | 1.46 | 0.429 | 1.15 | 1.63 | 1.91 | 1.25 | -1.25 (inactive) | 1.96 | -0.111 |
| O=C(N1CCCCC1)[C@@]1(CCS(=O)(=O)c2ccccc2)N=C(c2ccc(OCCCO)cc2)O[C@H]1c1ccccc1 | 0.151 | 0.529 | 0.236 | 0.685 | 1.4 | 0.0933 | 1.23 | -0.144 (inactive) | 1.51 | -0.0645 |
| CC(C)[Si]1(C(C)C)O[C@@H](c2ccccc2)c2cc(C3CC3)nc(-c3ccc(Oc4ccccc4)cc3)c21 | 0.0382 | 0.0357 | -0.119 | -0.772 | -0.304 | -0.46 | -0.985 | -0.895 (inactive) | -0.148 | -0.0074 |
| C=CC[C@@]12N=C(c3ccc(OCCCO)cc3)O[C@@H]1c1ccccc1CN(Cc1ccccc1)C2=O | 1.36 | 0.845 | -0.0043 | 0.245 | 0.477 | 0.713 | 1.16 | -4 (inactive) | 0.15 | -0.138 |
| C=C[C@H](OC)[C@@H](OC(=O)Nc1ccc(SC)cc1)c1ccc(OC)c(O)c1 | 0.687 | -0.368 | -0.141 | -0.748 | -0.708 | -0.231 | 0.164 | 1.2 (inactive) | -0.595 | -0.0994 |
| C#CCCCON=C1C[C@@H](O)[C@@H](O)[C@@H]2[C@@H]3C(=O)N(Cc4ccc5c(c4)OCO5)C(=O)[C@@H]3CC[C@H]12 | -0.264 | 0.933 | -0.0533 | 0.716 | 0.624 | 0.662 | 0.695 | 0.523 (inactive) | -0.0042 | -0.342 |
| CCOC(=O)C[C@H]1[C@H](OC(=O)c2ccccc2-c2ccccc2)[C@@H](NC(=O)c2ccc(-c3ccccc3)cc2)c2cc(OCCCO)ccc2N1C(=O)Cc1ccc(OC)cc1 | -0.191 | -0.0021 | -0.0642 | 0.389 | 0.212 | -0.109 | 0.373 | 0.524 (inactive) | 0.437 | -0.0346 |
| C=C(CCCC)C(=O)CC[C@@H](OC(C)=O)c1ccccc1OCCO | 0.286 | 0.844 | -0.177 | -0.34 | -0.975 | -0.52 | -0.37 | -2.26 (inactive) | -0.488 | -0.0645 |
| CC(c1ccccc1)C(O)C1C=CC2C(=O)N(C)C(=O)C2N1N(c1ccccc1)c1ccccc1 (stereo not given) | 1 | 0.23 | 0.0395 | -0.167 | 1.08 | 0.504 | 1.03 | -0.206 (inactive) | 0.657 | -0.0024 |
| COC(=O)[C@@]1(Cc2ccc(OC)cc2)[C@H]2c3cc(C(=O)N(C)C)n(CCc4ccc(OC)c(Br)c4)c3C[C@H]2CN1C(=O)c1ccccc1 | 1.53 | 0.323 | 0.544 | 1.03 | 1.66 | 1.77 | 1.34 | -0.151 (inactive) | 1.95 | -0.0489 |
| Cc1ccc(S[C@]2(C(=O)O)CC(=O)N(Cc3ccccc3)[C@@H]2c2ccc(CO)cc2)cc1 | 0.58 | 0.131 | -0.0853 | -1.1 | 0.0203 | -0.33 | 0.736 | -0.579 (inactive) | 0.262 | -0.367 |
| O=C(CS)NCCCCCNC(=O)[C@H]1C[C@H]2C(=O)N3CCC[C@H]3C(=O)N2[C@H]1c1ccc(O)cc1 | 0.305 | 0.0424 | -0.0363 | -0.267 | -0.231 | 0.873 | 1.25 | 0.393 (inactive) | -0.339 | 0.0274 |
| CCOC(=O)C1=CC[C@@H](c2ccc(-c3ccc(OCc4ccccc4)cc3)c(OC)c2)N(S(=O)(=O)c2ccc(C)cc2)[C@H]1c1ccccc1 | -0.216 | 0.448 | 0.0188 | 0.668 | 1.49 | 1.36 | 0.952 | 0.141 (inactive) | 0.9 | 0.314 |
| CCC(=O)[C@]12O[C@@]3([C@@H]4C(=O)OCC[C@@H]41)N(Cc1ccccc1)C(C)=C(C(=O)OC)[C@@H](c1ccccc1)N3C2=O | 0.232 | -0.289 | -0.163 | -0.133 | -0.333 | -0.0829 | -0.814 | -0.0144 (inactive) | -0.348 | -0.134 |
| O=C(NCc1ccccc1)[C@@]1(CCS(=O)(=O)c2ccccc2)COC(c2ccc(OCCCO)cc2)=N1 | 0.971 | 0.985 | 0.0025 | 0.382 | 1.17 | 2.16 | 1.18 | -4.58 (inactive) | 0.662 | -0.15 |

| SMILES | composite z-score [1] | composite z-score [2] | composite z-score [3] | composite z-score [4] | composite z-score [5] | composite z-score [6] | composite z-score [7] | z-score [8] | composite z-score [9] | composite z-score [10] |
| --- | --- | --- | --- | --- | --- | --- | --- | --- | --- | --- |
| O=C1C[C@@](C(=O)NC2CC2)(c2ccc([N+](=O)[O-])cc2)[C@@H](c2ccc(CO)cc2I)N1CC12CC3CC(CC(C3)C1)C2 | -0.514 | -0.407 | 0.01 | 0.487 | 1.05 | 0.346 | 1.24 | -2.34 (inactive) | 0.303 | -0.184 |
| C=C(CCCC)/C(=C/C[C@@H](OC(=O)c1ccncc1)c1cccc(OCCO)c1)c1cc(C(=O)OC)ccc1OC | -0.0606 | 0.522 | 0.0211 | 0.291 | 0.535 | 1.38 | 1.26 | 9.67 (active) | 0.223 | 0.0722 |
| C=CC[C@]1(C(=O)O)N=C(c2ccc(OCCCO)cc2)O[C@H]1c1ccccc1N=[N+]=[N-] | 1.17 | -0.258 | -0.101 | 0.427 | -0.16 | 0.215 | 0.686 | 4.6 (inactive) | 0.489 | -0.403 |
| C=C(COC)C(=O)CC[C@H](OC(=O)c1ccccc1-c1ccccc1C(=O)O)c1cccc(OCCO)c1 | -0.102 | 1.15 | -0.103 | 0.24 | 0.0421 | 1.66 | 1.37 | -3.97 (inactive) | -0.25 | -0.0296 |
| CO[C@@H]1COC(=O)[C@@H]2CCCN2C(=O)CC=C[C@@H](C)[C@H](OC)COC(=O)[C@@H]2CCCN2C(=O)CC=C[C@H]1C | -0.614 | 0.164 | -0.113 | 0.0311 | -0.545 | -0.312 | 0.732 | 0.47 (inactive) | -0.0975 | 0.347 |
| COCCOC(=O)N1C(=O)[C@@]2(c3cc(C#CCC(C(=O)OC)C(=O)OC)ccc31)[C@H](C(=O)N1CCN(c3ncccn3)CC1)[C@H]1C(=O)O[C@H](c3ccccc3)[C@H](c3ccccc3)N1[C@@H]2c1ccc(O)cc1 | -0.0797 | 1.47 | 0.0051 | 0.579 | 1.08 | 1.07 | 1.2 | -0.24 (inactive) | -0.304 | 0.0623 |
| CC(C)NC(=O)[C@@]1(Cc2ccccc2I)c2ccccc2C(=O)N(C2CCCCC2)[C@H]1c1ccc(CO)cc1 | -0.107 | 0.072 | 0.0402 | 0.87 | 1.18 | 1.86 | 1.38 | -2.62 (inactive) | 1.38 | 0.0505 |
| C=C(/C(=C/C[C@@H](OC(=O)c1ccncc1)c1ccc(CO)o1)c1cnc2ccccc2c1)C(C)C | 0.358 | 0.522 | -0.0767 | 1.02 | 1.52 | 1.15 | 1.04 | -0.493 (inactive) | 0.398 | -0.0994 |
| O=C1NC(=O)C2C1C=CC(C(O)C=Cc1ccc([N+](=O)[O-])cc1)N2Nc1ccccn1 (stereo not given) | -0.273 | 0.224 | 0.102 | 0.212 | 1.15 | -0.0777 | 0.966 | 0.126 (inactive) | -0.199 | -0.226 |
| O=C1O[C@@H](c2ccccc2)[C@@H](c2ccccc2)N2[C@@H](c3ccc(O)cc3)[C@]3(C(=O)Nc4ccc(C#CC5(O)CCCCCC5)cc43)[C@@H](C(=O)Nc3nc4ccccc4s3)[C@H]12 | -0.128 | 0.91 | 0.0759 | 0.814 | 1.49 | 1.16 | 0.994 | -0.253 (inactive) | 1.12 | 1.71 |
| CCN1C(C)=C(C(=O)OC)[C@@H](c2ccccc2)N2C(=O)[C@@]3(C(=O)OC)O[C@@]12[C@@H]1C(=O)N(c2ccccc2)C(=O)[C@@H]13 | -0.418 | 0.833 | -0.0924 | 0.877 | 1.14 | 0.75 | 0.892 | -0.909 (inactive) | 0.585 | 0.122 |
| COCCOC(=O)N1C(=O)[C@@]2(c3cc(C#CCC(C(=O)OC)C(=O)OC)ccc31)[C@H](c1ccccc1OCCO)N1[C@H](c3ccccc3)[C@H](c3ccccc3)OC(=O)[C@H]1[C@@H]2C(=O)N1CCCCCCC1 | 3.6 | 0.618 | 0.486 | 0.388 | 0.966 | 0.889 | 1.33 | -0.0751 (inactive) | 2.9 | 2.32 |
| O=C1O[C@H](c2ccccc2)[C@H](c2ccccc2)N2[C@H]1[C@@H](C(=O)NC[C@H](O)c1ccccc1)[C@]1(C(=O)Nc3ccc(C#CC4=CCCCC4)cc31)[C@H]2c1ccc(OCCO)cc1 | 0.0854 | 0.21 | -0.0579 | 0.423 | 1.04 | 0.413 | 1.02 | 0.315 (inactive) | 0.681 | 0.136 |
| O=C1OCCC=C[C@H]2OC34C=CCN(Cc5ccccc5)C(=O)[C@H]3N(CCO)C(=O)[C@@H]4C12 (stereo not given in full) | 0.672 | -0.465 | -0.183 | -0.575 | -0.607 | -0.419 | -0.574 | 0.135 (inactive) | -0.402 | -0.0645 |
| C=CCC(OC(C)=O)[C@@H]1[C@@H](N(Cc2cccc3ccccc23)C(=O)c2ccc(C)cc2)c2cc(OCCCO)ccc2N1C(=O)c1ccc(-c2ccccc2)cc1 (stereo not given in full) | 0.115 | 0.529 | -0.0753 | 0.255 | -0.169 | 0.0808 | -0.173 | -2.1 (inactive) | 0.159 | -0.335 |
| C[C@@H]1NC(=O)[C@H](Cc2ccccc2)NC(=O)[C@@]23C(=O)N[C@@H](Cc4ccccc4)C2[C@H](C)[C@@]2(C)O[C@H]2C3/C=C/C/C=C\CNC1=O (stereo not given in full) | -0.191 | -0.0483 | -0.111 | 0.0009 | -0.315 | -0.318 | -0.603 | -0.225 (inactive) | -0.784 | 0.122 |
